Hits are enriched below; roughly 7.5% of the tested compounds scored in any of these assays.
KinaseGlo FLuc = counter-screen: inhibitors of Kinase-Glo firefly luciferase | Q27757 | Kinase-Glo luciferase, ATP luminescence, 8 min | Potency, µM (doses to about 38.3 µM), inactives show at the highest dose activity change, negative = inhibition, hits mostly inhibitors | 200,000 tested, 0.28% active | AID 1379; note: % is set by controls: 0 for no effect and ±100 for the full control effect; nearly all actives have a fitted effect of over 60% in size
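Luminescence was the read-out, taken after 8-minute incubation at ambient temperature. Luciferase turned over luciferin with 10 uM ATP in imidazole pH 7.2 buffer containing KCl, MgCl2, Tween 20 and BSA.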
SMN2 splice enh = enhancers of SMN2 splice variant expression; HEK293 SMN2-luciferase splicing reporter, luminescence, 30-36 h; Potency, µM (series often up to 46.1 µM), for the others: at the highest dose activity change, positive = activation, actives largely listed as activators; 210,000 tested, 2.8% active; note: % of control where 0% means no effect; nearly all actives have a fitted effect of over 55% in size
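HEK293 cells carry an SMN2 minigene-luciferase reporter in which exon 7 inclusion puts luciferase in frame. Cells were seeded at 2000 cells/well, attached for 10-12 hours, then exposed to compounds for 30-36 hours at 37C before ONE-Glo luminescence.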
NPC1 promoter act = activates the NPC1 promoter; Huh7 NPC1 promoter luciferase reporter, 24 h; Potency, µM (titrated, usually from 9.22 µM), inactives show top-dose activation, usual class: activators; 320,000 tested, 2.4% active; AID 485313; note: % of control where 0% means no effect; nearly all actives have a fitted effect of over 60% in size
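Luminescence from an NPC1 promoter-driven luciferase reporter in stably transfected Huh7 cells was measured after 24 h compound treatment at 37 °C, followed by 10 min ambient incubation with luciferase detection reagent.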
Rab9 prom act = Rab9 promoter activation; Huh7 Rab9 promoter-luciferase reporter, luminescence, 24 h; AID 485297; Potency, µM (top dose mostly 9.22 µM), inactives show top-dose activation, negative = inhibition, usual class: activators; 320,000 tested, 2.8% active; note: % of control where 0% means no effect; nearly all actives have a fitted effect of over 60% in size
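Quantitative HTS format; Huh7 Rab9-luciferase reporter cells (1500/well) receive compound 2 h post-plating, incubate 24 h at 37 °C, then get luciferase reagent for 10 min before luminescence reading.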
FLuc modulator = inhibits or activates purified firefly luciferase, miR-21 counter-screen. AID 588342. purified FLuc, Km substrates, luminescence inhibition. P08659. Potency, µM (titrated, usually from 57.5 µM), without a hit: at the top dose activity change, negative = inhibition, usual class: inhibitors. 360,000 tested, 6.9% active;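 note: plate controls were vehicle for no effect and reference inhibitor for full effect; nearly all actives have a fitted effect of over 55% in size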
Target sequence (P08659 whole entry, looked up): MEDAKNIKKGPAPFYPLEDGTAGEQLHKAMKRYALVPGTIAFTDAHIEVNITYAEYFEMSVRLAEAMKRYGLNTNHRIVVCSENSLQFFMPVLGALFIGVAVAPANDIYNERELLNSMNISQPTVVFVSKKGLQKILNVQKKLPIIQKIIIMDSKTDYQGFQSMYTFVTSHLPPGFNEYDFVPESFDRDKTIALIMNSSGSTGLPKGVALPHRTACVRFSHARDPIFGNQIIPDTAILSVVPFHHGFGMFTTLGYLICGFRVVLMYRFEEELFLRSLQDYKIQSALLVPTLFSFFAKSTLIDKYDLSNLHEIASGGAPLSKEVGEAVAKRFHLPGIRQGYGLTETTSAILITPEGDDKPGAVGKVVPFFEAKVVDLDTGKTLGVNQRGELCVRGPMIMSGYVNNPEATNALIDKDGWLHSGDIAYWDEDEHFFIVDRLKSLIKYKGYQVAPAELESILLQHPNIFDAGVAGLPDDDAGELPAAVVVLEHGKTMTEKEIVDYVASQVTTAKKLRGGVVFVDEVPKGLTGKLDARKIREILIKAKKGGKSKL
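Purified P. pyralis luciferase (10nM final) with 10uM D-luciferin and 10uM ATP (Km levels) in 50mM Tris acetate pH 7.5, 10mM Mg acetate, 0.01% Tween-20, 0.05% BSA; qHTS 6-point titration, ~60 µM downward; luminescence read.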
ELG1 genotoxic = induces genotoxicity in HEK293T cells with luciferase-tagged ELG1 | HEK293T ELG1-luciferase reporter, luminescence, 16 h | Potency, µM (highest dose often 46 µM), for the others: at the top dose activity change, positive = activation, usual class: activators | 330,000 tested, 1.3% active | AID 504466; note: % of control where 0% means no effect; nearly all actives have a fitted effect of over 60% in size
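Cells (2,000/well) expressing the ELG1-luciferase fusion are dosed by pin tool and kept 16 hr at 37 °C, 5% CO2. Signal comes from ONE-Glo luciferase reagent after 30 min at room temperature.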
Active calls of the source: *. Calls come from the whole dose curve; as a rule, active = well fitted curve in the direction sought with a large enough effect; inconclusive = small, poorly fitted or top-dose-only effect, or another doubt; inactive = no such curve, though single readings can be large; an effect the other way counts as inactive or inconclusive. Potency is the fitted concentration of half-maximal effect.

Screening Clc1ccc(/C=N/Nc2ccccn2)cc1 returned KinaseGlo FLuc -16.8%, NPC1 promoter act inconclusive, Rab9 prom act 3.16µM*, FLuc modulator 6.75µM* and ELG1 genotoxic inconclusive.
COCCNC(=O)CSc1nnc(-c2ccc(OC)c(OC)c2)c(-c2ccc(OC)c(OC)c2)n1 was read as FLuc modulator 1.9%.
Screening Cc1cccc(NC(=O)c2c(C)oc3ncn(CC(C)C)c(=O)c23)n1 returned FLuc modulator -0.9%.
N/C(=N\OC(=O)CC1CCCCC1)c1ccc(Cl)cc1 was read as NPC1 promoter act 4.0%, Rab9 prom act -5.1%, FLuc modulator 7.57µM* and ELG1 genotoxic inconclusive.
Screening COC(=O)CCC(=O)Nc1cccc([N+](=O)[O-])c1 returned KinaseGlo FLuc 4.7%, SMN2 splice enh -0.1%, NPC1 promoter act -1.1%, Rab9 prom act -0.4%, FLuc modulator 2.9% and ELG1 genotoxic 1.2%.
For Cc1csc(NC(=O)CSCC(=O)O)c1-c1nc2ccccc2s1 the results were NPC1 promoter act -4.3%, Rab9 prom act -0.1%, FLuc modulator -5.5% and ELG1 genotoxic 4.4%.
Nn1c(Cc2ccccc2)nc2sc3c(c2c1=O)CCC3 was read as NPC1 promoter act -3.3%, Rab9 prom act 1.4%, FLuc modulator 0.0% and ELG1 genotoxic -6.7%.
`Cn1ccnc1SCC(=O)Nc1cc(Cl)ccc1Cl` gave SMN2 splice enh -2.3% and FLuc modulator -3.7%.
NS(=O)(=O)c1cccc(NC(=O)Nc2ccc(Cl)cc2)c1 was read as NPC1 promoter act 29.7%, Rab9 prom act 17.8%, FLuc modulator 7.57µM* and ELG1 genotoxic 6.4%.
For CC(=O)Oc1ccc(-c2ccc(C(=O)O)cc2)cc1 the results were KinaseGlo FLuc 2.1%, SMN2 splice enh 20.6%, NPC1 promoter act -3.1%, Rab9 prom act -6.8%, FLuc modulator inconclusive and ELG1 genotoxic 5.4%.
`O=C(Nc1ccccc1C(=O)N1CCN(Cc2ccccc2)CC1)c1ccccc1` gave NPC1 promoter act -4.1%, Rab9 prom act -5.6%, FLuc modulator 4.7% and ELG1 genotoxic -5.9%.
`Cc1nc2cc(NC(=O)c3ccc(S(=O)(=O)N(C)c4ccccc4)cc3)ccc2o1` gave NPC1 promoter act -0.1%, Rab9 prom act -9.1%, FLuc modulator 16.9µM* and ELG1 genotoxic -42.2%.
`COc1ccc(NC(=O)/C=C/c2ccc3c(c2)OCO3)cc1` gave KinaseGlo FLuc -15.2%, SMN2 splice enh 17.8µM*, NPC1 promoter act inconclusive, Rab9 prom act 3.16µM*, FLuc modulator 2.69µM* and ELG1 genotoxic inconclusive.
CSc1ccc(/C=N/Nc2ccc(Cl)c(C(=O)O)c2)cc1 was read as KinaseGlo FLuc 2.2%, SMN2 splice enh 1.78µM*, NPC1 promoter act 0.1µM*, Rab9 prom act inconclusive, FLuc modulator 0.536µM* and ELG1 genotoxic inconclusive.
Screening Cc1ccc(OCc2nc(-c3ccc(C(=O)NCCc4ccc(S(N)(=O)=O)cc4)cc3)oc2C)cc1 returned SMN2 splice enh -12.1% and FLuc modulator 4.4%.
For CNC(=O)c1ccc(-c2ccc(OC)cc2)s1 the results were KinaseGlo FLuc -2.9%, SMN2 splice enh 17.8µM*, NPC1 promoter act 1.26µM*, Rab9 prom act 12.0%, FLuc modulator 6.75µM* and ELG1 genotoxic inconclusive.
For O=C(Nc1ccc(Nc2ccccc2)cc1)c1ccco1 the results were KinaseGlo FLuc 0.4%, SMN2 splice enh 12.6µM*, NPC1 promoter act inconclusive, Rab9 prom act 0.562µM*, FLuc modulator 7.57µM* and ELG1 genotoxic 9.2µM*.
CCOc1ccccc1Nc1ncnc2c1cnn2-c1ccccc1 was read as KinaseGlo FLuc 1.9%, SMN2 splice enh -5.7%, NPC1 promoter act -0.6%, Rab9 prom act -0.2%, FLuc modulator -13.3% and ELG1 genotoxic -4.9%.

Assay outcomes as filed in PubChem BioAssay.
